PubChem BioAssay AID1508607 (The Scripps Research Institute Molecular Screening Center, 2020)
The campaign covered roughly 2,300 compounds. About 20 (0.9%) were called active. Many of the other results were omitted from the sample, so actives are more common in it than they were. A number with no mark means an inactive call.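 Rule for the calls: active = mean percent activation across replicates above the counterscreen hit cutoff of 9.17%; inactive = the rest.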

What follows are molecules tested against Glucose-dependent insulinotropic receptor (Homo sapiens) (UniProt Q8TDV5) (assay: off-target GPR119 activation – cell-based, PathHunter beta-arrestin, luminescence, set 2, counter-screen for GPR151 activator project, confirmation (AID 1508607;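 note: 0% = median of sample wells and 100% = wells given EA reagent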)). Conditions: GPR119 PathHunter beta-arrestin cells, 90 min, at 11.2 µM, active compounds read high.
Chain of Glucose-dependent insulinotropic receptor (Homo sapiens) (Q8TDV5 whole entry, looked up): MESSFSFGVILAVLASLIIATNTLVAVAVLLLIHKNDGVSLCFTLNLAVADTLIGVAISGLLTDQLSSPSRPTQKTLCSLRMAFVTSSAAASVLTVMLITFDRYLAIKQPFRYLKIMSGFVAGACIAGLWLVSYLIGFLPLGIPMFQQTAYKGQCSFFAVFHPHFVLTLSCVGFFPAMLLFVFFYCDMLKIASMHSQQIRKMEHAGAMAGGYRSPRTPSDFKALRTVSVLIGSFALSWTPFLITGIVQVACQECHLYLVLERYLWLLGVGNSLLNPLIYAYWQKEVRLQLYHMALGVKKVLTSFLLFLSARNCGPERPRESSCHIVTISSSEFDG

Structure (SMILES) | activation
COc1ccc(/C(C)=N/NC(=O)C(C)Nc2ccc(Cl)cc2)cc1 (stereo not drawn) | -2.32%
CCc1nnc(NC(=O)CSc2nc3cccnc3n2Cc2ccccc2)s1 | 0.71%
CC[C@@H](C(=O)C(C)[C@@H](O)[C@H](C)CCc1ccc(C)c(O)c1C(=O)O)C1OC(CC)(C2CC[C@](O)(CC)[C@H](C)O2)C[C@@H]1C (stereo partly drawn) | 29.8% (active)
CCOC(=O)C1CCCN(c2c(Nc3cccc(C)c3)c(=O)c2=O)C1 (stereo not drawn) | -2.19%
COC(=O)c1ccccc1NC(=O)c1cc2ccccc2oc1=O | 2.29%
COCC1CCN(c2nc3nonc3nc2NC2CCCC2)CC1 | 2.9%
N#CC1=C2SCN(Cc3ccccc3)CN2C(=O)CC1c1cccc(F)c1 (stereo not drawn) | -1.21%
O=C(NCCSCc1ccccc1)c1ccc[nH]c1=S | 2.53%
COc1ccc(C(=O)NCC2(c3ccccc3)CCCC2)cc1[N+](=O)[O-] | -1.92%
CCC(C)NC(=O)c1cc2c(=O)oc3ccccc3c2s1 (stereo not drawn) | 4.04%
O=C(c1ccccc1)N1N=C(c2ccccc2)CC1(O)C(F)(F)C(F)(F)F (stereo not drawn) | 4.17%
O=C(O)c1c(CNC2CCCc3ccccc32)c2ccccc2n1Cc1ccccc1 (stereo not drawn) | -2.12%
COc1ccc(CCNc2cc(C)nc(Nc3ccc(-n4ccnc4)cc3)n2)cc1 | 6.54%
Cc1cc2c(cc1C)C(c1cc([N+](=O)[O-])ccc1Cl)CC(=O)N2 (stereo not drawn) | 0.43%
CCC(C(=O)N1CCOCC1)n1c2ccccc2c2cn[nH]c(=O)c21 (stereo not drawn) | -3.25%
CC(C)c1ccc(Cn2ccc3c4c(N)nc(NC5CC5)nc4ccc32)cc1 | 51.2% (active)
CC(=O)c1ccc(N2CCN(C(=O)c3cc4c(C)nc5ccccc5c4o3)CC2)cc1 | 0.66%
O=c1oc2ccc3ccccc3c2cc1-c1nnc(Nc2ccc(Oc3ccc4ccccc4c3Cl)c(Cl)c2)s1 | 0.97%
CCC(C)NC(=O)c1cc(=O)[nH]c2ccc(Br)cc12 (stereo not drawn) | 47.8% (active)
COc1ccc(-n2ncc3c(Nc4cccc(F)c4)ncnc32)cc1 | 2.73%
COc1ccc(-c2cc(-c3ccccc3)c(C#N)c(SC3CCCCC3O)n2)cc1 (stereo not drawn) | 4.49%
CC(=O)c1c(C)[nH]c(C(=O)N2CCN(c3ncccn3)CC2)c1C | -3.09%
COc1ccc(N2CCN(C(=O)c3ccc(SCc4ccccc4F)c([N+](=O)[O-])c3)CC2)cc1 | 0.52%

Structure (SMILES) | activation
CCN(CC)c1ccc2cc(-c3nnc(NCc4ccc(F)cc4)s3)c(=O)oc2c1 | 0.77%
CCN(CC)c1cc(C)c2ccccc2n1 | 1.75%
Cc1ccc(Nc2nc(Cl)nc(N3CCOCC3)n2)cc1Cl | -1.69%
CCOC(=O)c1nc(NCc2ccccc2)c2ccccc2n1 | 2.75%
CCCCCCCCCCCCCC/C(C(=O)O)=C(\C)C(=O)O | -2.17%
CCN1CCC(N(Cc2ccc(F)cc2)C(=O)Nc2ccccc2F)CC1 | -1.27%
Cc1ccc2c(c1)NC(C)(C)c1sn(-c3ccc(C(C)C)cc3)c(=S)c1-2 | 1.46%
O=C(NCCCN1CCOCC1)/C(=C/c1ccc(-c2cccc(C(F)(F)F)c2)o1)NC(=O)c1ccc(Cl)cc1 | 9.32% (active)
COc1ccc(-c2noc(CC(=O)NCCN3CCOCC3)n2)cc1 | 0.07%
O=C(CCCn1c(=O)[nH]c2ccccc2c1=O)NC1CCCC1 | -1.75%
COCCCNC(=O)/C(=C\c1ccco1)NC(=O)c1ccc(C)cc1 | -2.09%
CC(C)c1onc(C(=O)Nc2cc(Cl)ccc2O)c1[N+](=O)[O-] | -3.34%
Cc1n[nH]c(C)c1S(=O)(=O)NCc1ccc(F)cc1 | -0.09%
COc1ccc(-c2nnc3sc(NC(=O)C(C)C)nn23)cc1 | -0.23%
COc1ccc(-n2ncc3c(Nc4ccc(C(C)C)cc4)ncnc32)cc1 | 9.19% (active)
C=CCNC(=O)c1cccc(NS(=O)(=O)c2ccc(Cl)cc2)c1 | 4.37%
O=C(COc1ccc(Cl)cc1Cl)Nc1c2c(nn1-c1ccc(F)cc1)CSC2 | 3.41%
O=[N+]([O-])c1c(Cl)cc(O)c2c1C1C=CCC1C(c1ccc(Cl)cc1Cl)N2 (stereo not drawn) | 5.29%
N#CCCN1CCN(c2ccc(F)cc2[N+](=O)[O-])CC1 | 3.88%
C=CCNc1nnc(-c2cc3c(CO)cnc(C)c3oc2=O)s1 | -2.69%
CC(C)c1ccc(N=c2c([N+](=O)[O-])nn(-c3ccccc3)n2O)cc1 | 5.25%
O=C(NCc1ccco1)c1ccc2ccccc2c1 | 1.88%
CCc1ccc(NC(=O)Cn2nnc(C(=O)OC)c2C(=O)OC)cc1 | -0.08%

Structure (SMILES) | activation
CN1CCN(c2cc(-c3cn[nH]c3)ccc2NC(=O)Cc2cccc(Cl)c2)CC1 | 11.6% (active)
Cc1cc2oc3c(c(=O)c2cc1C)C(c1ccc(O)cc1)N(CCCN1CCOCC1)C3=O (stereo not drawn) | 2.08%
Cc1nc2n(n1)C(c1ccc(Cl)cc1)C=C(c1ccc(Cl)cc1)N2 (stereo not drawn) | -0.05%
COc1cc(/C=C2/C(=N)N3OC(C)=CC3=NC2=O)ccc1OCCOc1ccc(C)cc1 | 2.89%
Cc1c(NC(=O)c2cc(F)cc(F)c2)c(=O)n(-c2ccccc2)n1C | -3.89%
CCC(Sc1nc(NC2CCCCC2)c2ccccc2n1)C(=O)Nc1ccc2c(c1)OCO2 (stereo not drawn) | 0.68%
CCc1c(C)sc(NC(NC(=O)C(C)C)(C(F)(F)F)C(F)(F)F)c1C#N | -0.12%
O=C(Nc1cc(C(F)(F)F)ccc1Cl)c1ccc(C(=O)C(=O)c2ccccc2)cc1 | 6.45%
COc1ccc(N2CCN(c3ncnc4sc(C(=O)N5CCC(C(N)=O)(N6CCCCC6)CC5)c(C)c34)CC2)cc1 | 0.57%
CCC(C)NC(=O)c1ccc(-n2c(=S)[nH]c3ccccc3c2=O)cc1 (stereo not drawn) | 0%
Nc1ncc(Br)cc1S(=O)(=O)Nc1cc(F)ccc1F | -0.83%
CC1CC(C)CN(C(=O)Cn2cc(C=O)c3ccccc32)C1 (stereo not drawn) | 0.05%
CCn1c(=O)c2cc(C(=O)Nc3ccsc3C(=O)OC)sc2c2ccccc21 | -1.75%
CCN(CC)S(=O)(=O)c1ccc(-c2csc(=Nc3ccccc3OC)n2CC)cc1 | -1.01%
O=C1N[C@H](Cc2ccc(O)cc2)C(=O)N2CCN(Cc3cnn(-c4cccc(Cl)c4)c3)C[C@H]12 | 3.76%
Cc1ccn2c(-c3csc(Nc4ccccc4)n3)c(C)nc2c1 | -1.87%
CCOc1ccccc1NC(=S)N(CCOC)C(C)c1ccccn1 (stereo not drawn) | -1.68%
CCn1cnc2sc(C(=O)Nc3ccc(Cl)c(Cl)c3)c(C)c2c1=O | 0.88%
COc1ccc(CNC(=O)C(NS(=O)(=O)c2ccc3c(c2)oc(=O)n3C)C(C)C)cc1 (stereo not drawn) | -0.7%
Cc1ccc(-n2nc3c(c2NC(=O)C2(c4ccc(Cl)cc4)CCCC2)CSC3)cc1 | 3.08%
CCOC(=O)c1c(NC(=O)CSc2c[nH]c3ccccc23)sc2c1CCCCC2 | 4.28%
COc1cc(NC(=O)c2onc(C)c2Cl)cc(OC)c1OC | -1.44%
